# Laboratory results taken from PubChem BioAssay (NCATS).
# Records with an inconclusive call do not appear. Where a call stands in place of a potency, no number is given. A number with no mark means an inactive call. Active and inactive are the calls of the source. Calls follow the shape of the dose curve; as a rule, active = well fitted curve in the direction sought with a large enough effect; inconclusive = small, poorly fitted or top-dose-only effect, or another doubt; inactive = no such curve, though single readings can be large; an effect the other way counts as inactive or inconclusive.
# Assays:
# [1] = molecular target: Glutathione peroxidase 1 (Homo sapiens) (UniProt P07203); experiment: Primary qHTS Assay for Inhibitors of Recombinant Selenoprotein Glutathione Peroxidase 1 (GPX1) (AID 1845191); also: nearly all actives have a fitted effect of over 65% in size
# Glutathione peroxidase 1 (Homo sapiens), sequence (P07203 whole entry, looked up): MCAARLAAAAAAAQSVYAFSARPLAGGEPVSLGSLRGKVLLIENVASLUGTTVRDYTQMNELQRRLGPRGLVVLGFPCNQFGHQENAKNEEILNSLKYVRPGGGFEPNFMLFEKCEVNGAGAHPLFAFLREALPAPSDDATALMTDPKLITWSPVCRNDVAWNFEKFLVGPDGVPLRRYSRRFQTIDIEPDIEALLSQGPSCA
# In short: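 GR-coupled readout: NADPH consumption tracked by fluorescence, ex 340/em 450 nm, at t=0 and after 15 min at RT. Final mix 10 nM GPX1, 1 mM GSH, 0.5 mM CHP, 0.5 mM NADPH, 100 nM GR, 0.01% BSA, following 30 min enzyme–compound preincubation.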
# [2] = molecular target: Phospholipid hydroperoxide glutathione peroxidase GPX4 (Homo sapiens) (UniProt P36969); experiment: Primary qHTS Assay for Inhibitors of Recombinant Selenoprotein Glutathione Peroxidase 4 (GPX4) (AID 1845192); also: nearly all actives have a fitted effect of over 65% in size; also: potency is read from the fitted curve at half-maximal effect
# Phospholipid hydroperoxide glutathione peroxidase GPX4 (Homo sapiens), sequence (P36969 whole entry, looked up): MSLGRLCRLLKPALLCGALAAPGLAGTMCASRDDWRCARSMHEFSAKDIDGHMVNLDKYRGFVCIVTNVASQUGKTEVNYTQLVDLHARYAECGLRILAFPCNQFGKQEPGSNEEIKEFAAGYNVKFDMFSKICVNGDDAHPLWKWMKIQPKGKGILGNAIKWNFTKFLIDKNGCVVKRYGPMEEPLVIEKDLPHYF
# In short: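 Steps: GPX4 plus compound, 30 min RT; add GR/GSH/NADPH master mix; start with cumene hydroperoxide; read 340/450 nm fluorescence at 0 and 15 min. Finals were 200 nM GPX4, 1 mM GSH, 0.5 mM CHP, 0.5 mM NADPH, 100 nM GR.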
# [3] = Quantitative High-Throughput drug screen in 47 multiple myeloma cell lines against the NCATS MIPE library collection: FR4_PLB cell viability assay (AID 1918924; also: nearly all actives have a fitted effect of over 35% in size; also: potency is read from the fitted curve at half-maximal effect)
# In short: (§1)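 Steps: seed 500 cells per well; pin-transfer MIPE 4.0 library; incubate 48 h at 37C, 5% CO2, humidified; add CellTiter-Glo, 5 min room temperature; read luminescence.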
# [4] = Quantitative High-Throughput drug screen in 47 multiple myeloma cell lines against the NCATS MIPE library collection: EJM_DSMZ cell viability assay (AID 1918926; also: nearly all actives have a fitted effect of over 30% in size; also: potency is read from the fitted curve at half-maximal effect)
# In short: (§2)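 qHTS of the MIPE 4.0 collection: 500 myeloma cells/well, 48 h drug exposure at 37C in 5% CO2, then CellTiter-Glo for 5 min at room temperature before luminescence reading.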
# [5] = Quantitative High-Throughput drug screen in 47 multiple myeloma cell lines against the NCATS MIPE library collection: AMO1_DSMZ cell viability assay (AID 1918927; also: nearly all actives have a fitted effect of over 30% in size; also: potency is read from the fitted curve at half-maximal effect)
# In short: as §2
# [6] = Quantitative High-Throughput drug screen in 47 multiple myeloma cell lines against the NCATS MIPE library collection: ARP1_JJKsccF8 cell viability assay (AID 1918928; also: nearly all actives have a fitted effect of over 40% in size; also: potency is read from the fitted curve at half-maximal effect)
# In short: (§3)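 500 cells/well; MIPE 4.0 library pinned in; 48 h, 37 °C, 5% CO2; CellTiter-Glo ATP luminescence. Controls: DMSO = 100% viability, medium only = 0%.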
# [7] = Quantitative High-Throughput drug screen in 47 multiple myeloma cell lines against the NCATS MIPE library collection: ARD_JJKsccE7 cell viability assay (AID 1918929; also: potency is read from the fitted curve at half-maximal effect)
# In short: as §2
# [8] = Quantitative High-Throughput drug screen in 47 multiple myeloma cell lines against the NCATS MIPE library collection: Karpas620_DSMZ cell viability assay (AID 1918959); also: nearly all actives have a fitted effect of over 30% in size; also: potency is read from the fitted curve at half-maximal effect
# In short: as §1
# [9] = Quantitative High-Throughput drug screen in 47 multiple myeloma cell lines against the NCATS MIPE library collection: KMM1_JCRB cell viability assay (AID 1918960); also: nearly all actives have a fitted effect of over 30% in size; also: potency is read from the fitted curve at half-maximal effect
# In short: as §3
# [10] = Quantitative High-Throughput drug screen in 47 multiple myeloma cell lines against the NCATS MIPE library collection: KHM11_PLB cell viability assay (AID 1918962); also: nearly all actives have a fitted effect of over 35% in size; also: potency is read from the fitted curve at half-maximal effect
# In short: as §1
# [11] = Quantitative High-Throughput drug screen in 47 multiple myeloma cell lines against the NCATS MIPE library collection: JIM3_ECACC cell viability assay (AID 1918963; also: nearly all actives have a fitted effect of over 35% in size; also: potency is read from the fitted curve at half-maximal effect)
# In short: as §1
# [12] = Quantitative High-Throughput drug screen in 47 multiple myeloma cell lines against the NCATS MIPE library collection: JIM1_ECACC cell viability assay (AID 1918964; also: potency is read from the fitted curve at half-maximal effect)
# In short: as §2
# [13] = Quantitative High-Throughput drug screen in 47 multiple myeloma cell lines against the NCATS MIPE library collection: Delta47_JCRB cell viability assay (AID 1918925; also: nearly all actives have a fitted effect of over 45% in size; also: potency is read from the fitted curve at half-maximal effect)
# In short: as §2
# [14] = Quantitative High-Throughput drug screen in 47 multiple myeloma cell lines against the NCATS MIPE library collection: Karpas417_ECACC cell viability assay (AID 1918961); conditions: Karpas417 myeloma viability, CellTiter-Glo ATP luminescence, 48 h; viability (% of DMSO): at 45.8 µM (top of the series); also: potency is read from the fitted curve at half-maximal effect
# In short: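 CellTiter-Glo luminescence (ATP) after 48 h compound exposure, 37C/5% CO2; 500 cells/well; MIPE 4.0 approved/investigational drugs pinned in; DMSO = 100%, media only = 0% viability.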
SMILES,Potency [1],Potency [2],Potency [3],Potency [4],Potency [5],Potency [6],Potency [7],Potency [8],Potency [9],Potency [10],Potency [11],Potency [12],Potency [13],Potency [14],viability (% of DMSO) [14],"activity, negative = inhibition [1]",outcome [2],outcome [1],"activity change, negative = inhibition [2]"
CN(CC(=O)N(Cc1ccc(C2CCCCC2)cc1)c1ccc(C(=O)O)c(O)c1)S(=O)(=O)c1c(F)c(F)c(F)c(F)c1F,inactive,11.4 µM (active),20.9 µM (active),18.7 µM (active),5.26 µM (active),23.5 µM (active),11.8 µM (active),2.96 µM (active),10.5 µM (active),14.8 µM (active),9.35 µM (active),3.32 µM (active),–,–,–,–,–,–,–
C=C(C)[C@@H]1CC[C@]2(C)CC[C@]3(C)[C@H](CC[C@@H]4[C@@]5(C)CC[C@H](O)C(C)(C)[C@H]5CC[C@]43C)[C@@H]12,inactive,inactive,inactive,inactive,inactive,–,–,inactive,inactive,–,–,inactive,–,–,–,–,–,–,–
O=C1NC(O)CCN1[C@@H]1O[C@H](CO)[C@H](O)[C@H]1O (stereo partly specified),inactive,inactive,inactive,inactive,–,–,inactive,inactive,inactive,inactive,inactive,–,inactive,inactive,–,–,–,–,–
Cn1c(Nc2ccc(C(F)(F)F)cc2)nc2cc(Oc3ccnc(-c4ncc(C(F)(F)F)[nH]4)c3)ccc21,inactive,inactive,18.7 µM (active),–,9.35 µM (active),20.9 µM (active),16.6 µM (active),–,16.6 µM (active),18.7 µM (active),–,9.35 µM (active),662 nM (active),4.18 µM (active),–,–,–,–,–
NC(=O)Nc1cc(-c2ccc(CN3CCOCC3)cc2)sc1C(N)=O,inactive,inactive,18.7 µM (active),20.9 µM (active),2.96 µM (active),18.7 µM (active),0.935 µM (active),6.62 µM (active),4.18 µM (active),0.935 µM (active),4.69 µM (active),1.48 µM (active),–,0.0833 µM (active),–,–,–,–,–
CCCNS(=O)(=O)Nc1ncnc(OCCOc2ncc(Br)cn2)c1-c1ccc(Br)cc1,inactive,inactive,inactive,–,–,inactive,inactive,–,inactive,inactive,inactive,inactive,–,–,–,–,–,–,–
CC(C)c1cnn2c(NCc3ccccc3)cc(NCCCCCCN)nc12,inactive,inactive,18.7 µM (active),13.2 µM (active),23.5 µM (active),16.6 µM (active),20.9 µM (active),–,16.6 µM (active),–,20.9 µM (active),–,–,–,–,–,–,–,–
CCN(C(=O)c1c(O)c2c(Cl)cccc2n(C)c1=O)c1ccccc1,inactive,inactive,inactive,inactive,–,inactive,–,16.6 µM (active),–,–,inactive,–,inactive,–,104% (active),–,–,–,–
COC1=C(OC)C(=O)C(CC=C(C)CCC=C(C)CCC=C(C)CCC=C(C)CCC=C(C)CCC=C(C)CCC=C(C)CCC=C(C)CCC=C(C)CCC=C(C)C)=C(C)C1=O,–,–,inactive,inactive,inactive,inactive,inactive,inactive,inactive,–,inactive,–,–,inactive,–,1.94% [at 4.49 µM],inactive [at 4.52 µM],–,–
Cn1cc(C2=C(c3c4n(c5ccccc35)CCC(CN)C4)C(=O)NC2=O)c2ccccc21 (stereo unspecified),–,–,–,9.35 µM (active),10.5 µM (active),18.7 µM (active),7.43 µM (active),9.35 µM (active),13.2 µM (active),7.43 µM (active),–,8.33 µM (active),5260 nM (active),9.35 µM (active),–,–,–,inactive [at 9.52 µM],-6.23% [at 9.73 µM]
CC(=O)O[C@H]1C[C@@H]2CC[C@H]3[C@H]4C[C@H]([N+]5(C)CCCCC5)[C@@H](OC(C)=O)[C@@]4(C)CC[C@@H]3[C@@]2(C)C[C@H]1[N+]1(C)CCCCC1,inactive,inactive,inactive,inactive,–,inactive,inactive,inactive,inactive,–,inactive,inactive,inactive,–,–,–,–,–,–
